Here are results for nine compounds from PubChem BioAssay.

The nature of assay [1]: HepG2 liver cancer cell viability effects, profiling panel, resazurin fluorescence, 24 h, PK04 Diversity Set (AID 1172). Conditions: higher = more signal. On the technique in general: The colour change of resazurin is a common sign of viable cells or microbes.
Assay [2] is described as follows: basal S. cerevisiae growth modulation, no modifier, primary screen, OD600, strain BY4716, 24 h, basal condition (AID 1173). Conditions: OD600, 24 h, higher = more signal, called active from +8 up or from −8 down.
A short description of assay [3]: MM1S myeloma cell viability, profiling panel, resazurin fluorescence, basal, 24 h, PK04 Diversity Set (AID 1174).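 Further: MM1S multiple myeloma cell line.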 As to conditions: higher = more signal, called active from +8 up or from −8 down.
For assay [4], the target named is Dihydroorotate dehydrogenase (quinone), mitochondrial (Plasmodium falciparum (isolate 3D7)) (UniProt Q08210). Kind of assay: PfDHODH enzyme inhibitors, primary screen, biochemical, C-terminal His tag, absorbance 600 nm (AID 1175).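 Further: recombinant parasite enzyme with a five histidine tag at its C terminus.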 As to conditions: DCIP absorbance 600 nm, higher = more signal, called active from +8 up or from −8 down.
Dihydroorotate dehydrogenase (quinone), mitochondrial (Plasmodium falciparum (isolate 3D7)), sequence (Q08210 whole entry, looked up): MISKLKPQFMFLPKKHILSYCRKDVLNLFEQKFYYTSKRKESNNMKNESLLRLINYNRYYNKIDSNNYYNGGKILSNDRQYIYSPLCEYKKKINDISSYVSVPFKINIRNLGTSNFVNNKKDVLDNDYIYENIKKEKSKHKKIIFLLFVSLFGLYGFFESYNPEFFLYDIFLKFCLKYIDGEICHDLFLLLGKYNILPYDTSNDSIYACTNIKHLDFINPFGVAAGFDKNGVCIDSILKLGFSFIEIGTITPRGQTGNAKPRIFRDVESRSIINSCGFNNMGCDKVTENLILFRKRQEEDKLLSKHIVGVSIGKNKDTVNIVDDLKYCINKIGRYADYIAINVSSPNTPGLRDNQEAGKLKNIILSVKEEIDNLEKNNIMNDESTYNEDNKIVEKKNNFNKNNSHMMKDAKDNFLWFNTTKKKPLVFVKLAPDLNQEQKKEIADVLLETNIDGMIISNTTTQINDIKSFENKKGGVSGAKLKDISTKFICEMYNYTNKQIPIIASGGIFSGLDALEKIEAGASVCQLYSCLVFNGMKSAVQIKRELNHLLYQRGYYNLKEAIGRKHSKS
Assay [5] in a line: P. aeruginosa biofilm formation inhibitors, primary screen, strain PAO1, LB-PBS medium, absorbance 600 nm (AID 1176). As to conditions: P. aeruginosa PAO1 growth/biofilm, A600, 12 h; higher = more signal.
The nature of assay [6]: S. cerevisiae RM11-1a growth modifiers, primary screen, strain RM11-1a, OD600, basal, 24 h (AID 1177).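 Further: cultures grown under basal conditions with no added stressor.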 Conditions: OD600, 24 h, higher = more signal, called active from +8 up or from −8 down.
A short description of assay [7]: E. coli acrAB mutant growth effects, primary screen, E. coli filamentation inducers, strain DRC39, OD650, 24 h (AID 1178).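 Further: growth measured as culture turbidity by optical density at 650 nm.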 Conditions: higher = more signal, called active from +8 up or from −8 down.
Assay [8] can be described thus: E. coli acrAB mutant growth effects, primary screen, E. coli filamentation inducers, strain DRC39, OD650, 48 h (AID 1179).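 Further: screen aims at cell division blockers that make cells filament.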 Conditions: E. coli DRC39 delta-acrAB growth, higher = more signal, called active from +8 up or from −8 down.
The nature of assay [9]: RPMI8226 myeloma cell viability, profiling panel, resazurin fluorescence, basal, 24 h, PK04 Diversity Set (AID 1180).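 Further: RPMI8826 multiple myeloma cell line at 5000 cells per well.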 Conditions: higher = more signal.
Assay [10] has as its target E3 ubiquitin-protein ligase XIAP (Homo sapiens) (UniProt P98170). Kind of assay: XIAP binders, primary screen, biophysical, small-molecule microarray, fluorescence 635 nm (AID 1181).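 Further: score merges 667 nm emission and signal to noise over triplicate slides.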 As to conditions: small-molecule microarray binding, higher = more signal.
In assay [11] the test system is XIP peptide (Xip251-270) binding. Kind of assay: small-molecule binders of XIP peptide, primary screen, biochemical, small-molecule microarray, fluorescence 635/667 nm, 0.1 µg/mL protein (AID 1182). Conditions: fluorescent protein binding, 635 nm, higher = more signal, called active from +8 up or from −8 down.
Another assay relates to XIP peptide (Xip251-270). Description: small-molecule binders of XIP peptide, primary screen, biochemical, small-molecule microarray, fluorescence 635/667 nm, 0.5 µg/mL protein (AID 1183). As to conditions: small-molecule microarray binding, fluorescence 635 nm; higher = more signal.
Assay [12] in a line: Plasmodium falciparum growth inhibition, primary screen, strain 3D7, DAPI fluorescence, 100 nL (AID 1184).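 Further: parasites grown inside human red blood cells in medium with human serum.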 Conditions: P. falciparum 3D7 growth, 3 d, higher = more signal.
The target in assay [13] is Homeobox protein Hox-A13 (Mus musculus) (UniProt Q62424). Description: inhibitors of HoxA13-DNA binding, primary screen, biochemical, fluorescence polarization, labeled oligonucleotide (AID 1185). As to conditions: 15 min, higher = more signal, called active from +8 up or from −8 down. For orientation: Polarisation of emitted light reports the rotation of a fluorescent probe.
Homeobox protein Hox-A13 (Mus musculus), sequence (Q62424 whole entry, looked up): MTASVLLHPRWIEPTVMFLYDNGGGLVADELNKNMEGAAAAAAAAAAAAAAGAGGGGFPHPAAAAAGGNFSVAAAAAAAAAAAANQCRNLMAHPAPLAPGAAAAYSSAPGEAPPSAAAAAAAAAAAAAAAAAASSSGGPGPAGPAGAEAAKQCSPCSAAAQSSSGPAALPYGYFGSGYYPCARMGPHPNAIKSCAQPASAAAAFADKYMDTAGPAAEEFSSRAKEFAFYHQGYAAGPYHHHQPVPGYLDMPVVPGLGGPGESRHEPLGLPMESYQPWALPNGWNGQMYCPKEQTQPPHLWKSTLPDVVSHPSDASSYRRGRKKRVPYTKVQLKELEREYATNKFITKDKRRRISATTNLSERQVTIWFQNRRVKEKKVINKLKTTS

Assay [14] can be described thus: inhibitors of hydroxyurea-induced Chk1 phosphorylation, primary screen, imaging, HeLa, phospho-Chk1 antibody, percent positive cells (AID 1186). As to conditions: hydroxyurea-induced phospho-Chk1 immunofluorescence imaging, higher = more signal.
A short description of assay [15]: inhibitors of hydroxyurea-induced Chk1 phosphorylation, primary screen, imaging, HeLa, phospho-Chk1 nuclear intensity (AID 1187). As to conditions: hydroxyurea-induced phospho-Chk1 immunofluorescence imaging, higher = more signal.

Calls of active or inactive are those of the source. Unless noted, how the calls were made is not given here.

E3 ubiquitin-protein ligase XIAP (Homo sapiens), sequence (P98170 whole entry, looked up): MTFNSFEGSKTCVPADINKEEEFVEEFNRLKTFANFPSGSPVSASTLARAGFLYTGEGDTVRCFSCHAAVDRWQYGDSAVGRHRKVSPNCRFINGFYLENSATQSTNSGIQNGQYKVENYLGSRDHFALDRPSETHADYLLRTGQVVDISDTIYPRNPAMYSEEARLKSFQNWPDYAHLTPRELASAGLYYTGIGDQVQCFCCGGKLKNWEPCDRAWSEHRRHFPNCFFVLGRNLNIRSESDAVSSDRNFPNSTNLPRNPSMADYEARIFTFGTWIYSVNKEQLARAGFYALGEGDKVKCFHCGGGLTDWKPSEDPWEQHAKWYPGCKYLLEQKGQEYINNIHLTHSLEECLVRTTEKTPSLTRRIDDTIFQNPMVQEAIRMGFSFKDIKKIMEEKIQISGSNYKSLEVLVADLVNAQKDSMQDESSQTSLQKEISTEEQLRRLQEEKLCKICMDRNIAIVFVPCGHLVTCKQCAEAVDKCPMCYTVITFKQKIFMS

For `CC(C)N1CC=CC23O[C@@H]4C=CCCOC(=O)C4[C@H]2C(=O)N(CCCCCO)[C@@H]3C1=O` (some centres undefined), the z-score in assay [1] is 0.613; in assay [2] it was 0.848 (inactive); in assay [3], 0.988 (inactive); in assay [5], 0.0126 (inactive); in assay [6] it was 0.581 (inactive); in assay [7], 1.01 (inactive). The z-score in assay [8] is 0.798 (inactive); in [9] it was 1.42; in assay [12] it was 0.263; in assay [13] it was -3.86 (inactive); in assay [14] it was -0.389 (inactive); in [15], 0.0936 (inactive). In addition, the composite z-score in [4] was -0.727 (inactive); in assay [10], 0.0684; in assay [11] it was 0.192 (inactive); in the assay with XIP peptide (Xip251-270), -0.386.
Consider `NCCCC[C@@H]1NC(=O)[C@H]2C[C@@H](C(=O)NCc3ccc(F)cc3)[C@@H](c3ccc(O)cc3)N2C1=O`, for which the z-score in assay [1] is 0.175; in assay [2], 1.15 (inactive); in assay [3], 0.247 (inactive); in assay [5], 0.174 (inactive); in [6], 1.02 (inactive); in [7], 0.207 (inactive). Further, the z-score in assay [8] was -0.277 (inactive); in [9], 0.191; in assay [12], 0.338; in [13], -4.42 (inactive); in assay [14] it was -0.52 (inactive); in [15], -0.367 (inactive). Moreover, the composite z-score was -0.17 (inactive) in assay [4], 0.226 in [10], 2.07 (inactive) in assay [11] and 0.563 in the assay on XIP peptide (Xip251-270).
In the case of `COC(=O)C1(CC(C)C)C=C2C(=C(C(C)C)C(=O)C2C)CN1` (centres undefined), the z-score in [1] was -0.947; in [2], 1.46 (inactive); in [3], -1.56 (inactive); in assay [5], 0.399 (inactive); in [6], 0.271 (inactive); in assay [7], -0.592 (inactive). For the same compound, the z-score was -0.113 (inactive) in assay [8]; -1.97 in assay [9]; 1.24 in [12]; -6.06 (inactive) in [13]; 0.677 (inactive) in [14]; 0.675 (inactive) in assay [15]. Besides, the composite z-score was -1.18 (inactive) in assay [4], 0.732 in assay [10], -0.418 (inactive) in assay [11] and 0.172 with XIP peptide (Xip251-270).
Turning to `O=C1O[C@@H](c2ccccc2)[C@@H](c2ccccc2)N2[C@@H](c3ccc(OCCO)cc3)[C@]3(C(=O)Nc4ccc(C#CCCO)cc43)[C@@H](C(=O)Nc3nc4ccccc4s3)[C@H]12`, the z-score in assay [1] is 1.44; in assay [2] it was 0.799 (inactive); in assay [3], 1 (inactive); in [5], 0.89 (inactive); in assay [6], 0.25 (inactive); in [7] it was 0.042 (inactive). Also, the z-score in [8] is -0.366 (inactive); in assay [9] it was 1.51; in assay [12], -1.86; in [13], 1.8 (inactive); in assay [14], -0.234 (inactive); in [15] it was -0.41 (inactive). Moreover, the composite z-score was -0.812 (inactive) in assay [4], 0.0225 in [10], 0.469 (inactive) in assay [11] and 0.487 in the assay on XIP peptide (Xip251-270).
Turning to `C[C@]1(C(=O)NCC(F)(F)F)c2ccccc2C(=O)N(Cc2ccc(OC(F)(F)F)cc2)[C@H]1c1ccc(CO)cc1`, the z-score in assay [1] is 0.2; in [2], -0.139 (inactive); in [3], -0.296 (inactive); in assay [5], 1.48 (inactive); in assay [6], -0.353 (inactive); in assay [7], -0.414 (inactive). Further, the z-score in assay [8] is -1 (inactive); in [9], 0.14; in assay [12] it was -0.231; in [13] it was -3.96 (inactive); in assay [14], 0.01 (inactive); in assay [15] it was -0.125 (inactive). For the same compound, the composite z-score in assay [4] is 0.182 (inactive); in [10], 0.212; in assay [11] it was 0.102 (inactive); with XIP peptide (Xip251-270), 0.564.
Turning to `CC(C)C[C@H]1NC(=O)[C@@]23C(=O)N[C@@H](Cc4ccccc4)C2[C@H](C)[C@@]2(C)O[C@H]2C3/C=C/C/C=C\CNC(=O)[C@@H]2CCCN2C1=O` (some centres undefined), the z-score in assay [1] is -0.706; in [2] it was -1.43 (inactive); in [3], -0.0195 (inactive); in [5] it was 0.352 (inactive); in assay [6], -0.162 (inactive); in [7], -0.467 (inactive). The z-score in [8] is -0.0699 (inactive); in assay [9], 0.476; in assay [12], 1.18; in [13], -5.47 (inactive); in assay [14], 0.216 (inactive); in assay [15] it was 0.162 (inactive). The composite z-score in assay [4] is -0.742 (inactive); in assay [10], 0.155; in assay [11], 1.73 (inactive); in the assay on XIP peptide (Xip251-270), 0.0626.
As to `C=CCC(OC(C)=O)[C@@H]1[C@@H](N(Cc2ccc(-c3cccc(C(F)(F)F)c3)o2)C(=O)c2cccc3ccccc23)c2cc(OCCCO)ccc2N1C(=O)c1ccc2ccccc2n1` (some centres undefined), the z-score in [1] is -0.892; in assay [2], -0.606 (inactive); in assay [3], -0.864 (inactive); in [5], -0.51 (inactive); in assay [6] it was 0.356 (inactive); in assay [7], 0.249 (inactive). Moreover, the z-score in assay [8] is -0.195 (inactive); in assay [9], -0.804; in assay [12] it was -2.15; in assay [13] it was -2.09 (inactive); in [14] it was -0.131 (inactive); in assay [15], 0.228 (inactive). In addition, the composite z-score was 0.995 (inactive) in assay [4], -0.227 in assay [10], -0.279 (inactive) in assay [11] and -0.0301 with XIP peptide (Xip251-270).
For `C=CCC(OC(C)=O)[C@@H]1[C@@H](N(Cc2cccc3ccccc23)C(=O)c2cccc3ccccc23)c2cc(OCCCO)ccc2N1C(=O)Cc1ccc2ccccc2c1` (some centres undefined), the z-score was 0.414 in assay [1]; -0.599 (inactive) in assay [2]; -0.41 (inactive) in assay [3]; -0.723 (inactive) in [5]; -0.0264 (inactive) in assay [6]; 0.632 (inactive) in [7]. Moreover, the z-score is 0.334 (inactive) in [8]; -0.0924 in [9]; -1.35 in assay [12]; -2.12 (inactive) in assay [13]; 0.233 (inactive) in [14]; 0.42 (inactive) in assay [15]. Further, the composite z-score is -0.373 (inactive) in assay [4], 0.452 in [10], 0.457 (inactive) in assay [11] and -0.716 with XIP peptide (Xip251-270).
In the case of `C#CCN(C/C=C/c1ccccc1)[C@H](CO[Si](C)(C)C(C)(C)C)c1ccccc1`, the z-score in assay [1] was -0.355; in assay [2], 0.571 (inactive); in assay [3] it was -0.668 (inactive); in [5], 0.167 (inactive); in assay [6] it was 0.244 (inactive); in assay [7], -1.38 (inactive). Moreover, the z-score was -1.59 (inactive) in assay [8]; -0.764 in assay [9]; -0.775 in assay [12]; -0.229 (inactive) in assay [13]; 0.229 (inactive) in assay [14]; -0.274 (inactive) in assay [15]. Moreover, the composite z-score is -0.26 (inactive) in [4], -0.295 in assay [10], 0.141 (inactive) in [11] and 0.0247 with XIP peptide (Xip251-270).
